CYP2C19 inh: human CYP2C19 inhibition; 21% of 96,000 active; P33261; CYP2C19 Supersomes, luciferin-H EGE luminescence, 30 min; inhibition, % at 5 µM;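 active = CYP2C19 inhibition above a set limit at 5 µM in the primary screen, cut at about 50% in these data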
CYP2C9 inhib: human CYP2C9 inhibition | CYP2C9 Supersomes, luciferin-H conversion, luminescence | inhibition, % at 5 µM | 20% of 96,000 active;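 active = blocking of liver enzyme CYP2C9 beyond about 50% at 5 µM, limit read from the data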
Target sequence (P11712 whole entry, looked up): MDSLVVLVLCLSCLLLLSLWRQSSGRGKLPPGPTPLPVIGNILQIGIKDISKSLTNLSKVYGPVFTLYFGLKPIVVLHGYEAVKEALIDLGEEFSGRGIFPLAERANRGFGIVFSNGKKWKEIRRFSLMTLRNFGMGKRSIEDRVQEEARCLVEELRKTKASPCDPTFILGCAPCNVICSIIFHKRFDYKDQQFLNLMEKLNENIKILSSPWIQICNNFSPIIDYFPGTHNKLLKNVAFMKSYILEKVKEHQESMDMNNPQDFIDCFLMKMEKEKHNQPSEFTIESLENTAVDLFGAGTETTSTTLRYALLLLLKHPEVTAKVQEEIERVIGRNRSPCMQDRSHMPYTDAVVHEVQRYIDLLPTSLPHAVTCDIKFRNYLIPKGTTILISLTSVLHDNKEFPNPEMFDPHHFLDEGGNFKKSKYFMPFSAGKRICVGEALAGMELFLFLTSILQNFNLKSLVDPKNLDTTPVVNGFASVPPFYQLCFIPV
CYP2C19 activ: increases human CYP2C19 enzyme activity; recombinant CYP2C19, luciferin-H EGE luminescence; active compounds read high; 0 = fully inhibited enzyme, 1 = untreated enzyme; activation factor at 5 µM; 96,000 tested, under 10 active; P33261;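 active = activation factor of at least 2 at 5 µM in the primary screen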
CYP2C9 activ: increases human cytochrome P450 2C9 activity. P11712. recombinant CYP2C9, luciferin-H conversion, luminescence; active compounds read high; factor 1 = untreated enzyme, 0 = blocked. activation factor at 5 µM. 1.4% of 96,000 active. AID 1024;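 active = activation factor of 2 or more for CYP2C9 at a 5 µM dose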
Mac1 fbg enh: CD11b/CD18-fibrinogen binding enhancement; K562 CD11b/CD18 adhesion to fibrinogen, ATPlite luminescence; 0.07% of 93,000 active; AID 1499; activation, % at 10 µM; P05107+P11215;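 active = 10 µM primary screen giving 50% or more activity, confirmed by 40% or more on retest at that dose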
Mac1 fbg inh: inhibitors of human CD11b/CD18 binding to fibrinogen. inhibition, % at 10 µM. K562 CD11b/CD18 adhesion to fibrinogen, ATPlite luminescence; Mn2+ added to activate the integrin. 0.54% of 93,000 active. AID 1497. P05107+P11215;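 active = primary inhibition of 50% or more at 10 µM, then 40% or more on retest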
Hits are given with their value; 0 = inactive; - = not tested or not shown. Most compounds without a hit are left out; they make up all but 28% or so of the library.

SMILES | CYP2C19 inh | CYP2C9 inhib | CYP2C19 activ | CYP2C9 activ | Mac1 fbg enh | Mac1 fbg inh
COc1ccc(S(=O)(=O)N(C)CC(=O)NC2CCCC2)cc1Cl | 55 | 0 | 0 | 0 | 0 | 0
CCNc1nc(NCC)nc(OCCOC(=O)c2ccccc2)n1 | 51 | 0 | 0 | 0 | 0 | 0
Cc1cccc(-c2noc(-c3cc4ccccc4oc3=O)n2)c1 | 0 | 0 | 0 | 0 | - | -
Cc1ccc2c(CC(=O)OC(C)C(=O)NCc3ccc4c(c3)OCO4)coc2c1 (stereo not drawn) | 53 | 94 | 0 | 0 | 0 | 0
COC(=O)c1ccc(Nc2nc(C)cc(C)n2)cc1 | 0 | 0 | 0 | 0 | 0 | 0
CCn1c(SCC(N)=O)nc2c1c(=O)n(C)c(=O)n2C | 0 | 0 | 0 | 0 | 0 | 0
C#CCOC(=O)Nc1cccn(Cc2c(Cl)cccc2Cl)c1=O | 65 | 0 | 0 | 2 | 0 | 0
CCn1nc(C(=O)OCC(=O)c2cc(C)n(Cc3cccs3)c2C)c2ccccc2c1=O | 80 | 0 | 0 | 0 | 0 | 0
COc1cc(NC(=O)CCc2nc(-c3cccs3)no2)cc(OC)c1OC | 0 | 0 | 0 | 0 | 0 | 0
O=C(COC(=O)c1oc2ccccc2c1COc1ccccc1)NCCN1C(=O)CSC1=O | - | - | - | - | 0 | 0
CCN(CC)S(=O)(=O)c1ccc(-c2nnc(SCC(=O)N3CCOCC3)o2)cc1 | 0 | 0 | 0 | 0 | 0 | 0
COc1ccc(C(=O)CSc2nc3ccccc3n2CC(=O)NC(C)(C)C)cc1 | 0 | 72.0 | 0 | 0 | 0 | 0
O=C(Nc1cc2c(cc1Cl)OCCCO2)c1ccccc1 | 0 | 0 | 0 | 0 | 0 | 0
COc1cc(NC(=O)NCc2ccncc2)cc(OC)c1OC | 62 | 67 | 0 | 0 | 0 | 0
COc1ccc(NS(=O)(=O)c2cccc(NC(=O)CCC(=O)c3ccc(Cl)cc3)c2)cc1 | - | - | - | - | 0 | 0
O=C(NCCN1CCOCC1)C1CC(=O)N(c2ccc(F)c(Cl)c2)C1 (stereo not drawn) | 0 | 0 | 0 | 0 | 0 | 0
CCCCN1CC(O)=C(c2nc3ccccc3[nH]2)C1=N | 71 | 52 | 0 | 0 | 0 | 0
COc1cc(NC(=O)CN2CCN(c3ccccc3F)CC2)c(C)cc1[N+](=O)[O-] | - | - | - | - | 0 | 0
CC1CCN(C(=O)COc2ccccc2F)CC1 | 0 | 0 | 0 | 0 | 0 | 0
Nc1n[nH]c(S(=O)(=O)CCCc2ccccc2)n1 | 69.9 | 0 | 0 | 0 | 0 | 0
COc1cccc(N2C(=O)C3C(C2=O)C2C=CC3C23CC3)c1 (stereo not drawn) | 0 | 0 | 0 | 0 | 0 | 0
C=CCc1c(C)nc(SCC(=C)C)[nH]c1=O | 54.9 | 0 | 0 | 0 | 0 | 0
COc1ccccc1C1C(C(N)=O)=C(C)Nc2nc(-c3ccc(Cl)cc3)nn21 (stereo not drawn) | 0 | 0 | 0 | 0 | 0 | 0
CCn1c2ccccc2c2cc(NC(=O)c3cc(OC)c(OC)c(OC)c3)ccc21 | 0 | 0 | 0 | 0 | - | -
O=C(O)C1Cc2ccccc2CN1C(=O)c1ccccc1 (stereo not drawn) | 0 | 0 | 0 | 0 | 0 | 0
SMILES | CYP2C19 inh | CYP2C9 inhib | CYP2C19 activ | CYP2C9 activ | Mac1 fbg enh | Mac1 fbg inh
COc1ccccc1-c1cc(C(=O)Nc2ccccc2SC)no1 | 0 | 0 | 0 | 0 | 0 | 0
CCN=C(Nc1ccc(Cl)cc1)c1cccnc1 | 0 | 0 | 0 | 0 | - | -
COC(=O)Cn1cnc2c(C#N)c3n(c2c1=O)CCCC3 | 0 | 0 | 0 | 0 | 0 | 0
Cc1cc(F)ccc1S(=O)(=O)Nc1ccccc1C(=O)Nc1ncn[nH]1 | 94 | 0 | 0 | 0 | 0 | 0
O=C(CC(c1ccccc1)c1cc(Br)ccc1O)NCCN1CCOCC1 (stereo not drawn) | 85 | 56 | 0 | 0 | 0 | 0
CCOC(=O)C1=C(Cc2ccc(Cl)cc2)C(=O)c2ccccc2C1=O | 99.5 | 94.8 | 0 | 0 | 0 | 0
CN(C)/C=C1\C(=O)N(c2ccc(Oc3ccccc3)cc2)CS1=O (stereo not drawn) | 0 | 0 | 0 | 0 | 0 | 0
O=C(CCCCC(=O)N1CCN(c2ccccc2)CC1)N1CCN(c2ccccc2)CC1 | 0 | 0 | 0 | 0 | 0 | 0
CCN1CCCC1Cn1cnc2c([nH]c3cccc(Cl)c32)c1=O (stereo not drawn) | 0 | 0 | 0 | 0 | 0 | 0
CCOC(=O)c1sc2nc[nH]c(=O)c2c1C | 0 | 0 | 0 | 0 | 0 | 0
COCCCNc1nc(SCc2ccccc2)nc2sc3c(c12)CCC3 | 0 | 61 | 0 | 0 | - | -
CCN(CC)CCNC(=O)c1ccccc1N | 67 | 56 | 0 | 0 | 0 | 0
CC1CCCN(c2ccc(/C=C(\C#N)c3nn(-c4ccccc4)c(N)c3C#N)cc2[N+](=O)[O-])C1 (stereo not drawn) | 0 | 80.1 | 0 | 0 | - | -
COc1ccc(/C=C/C(=O)c2ccccc2)cc1Cn1nnc2ccccc21 | - | - | - | - | 0 | 0
CCOC(=O)CNC(=O)CSc1nc(C)cc(C)c1C#N | 82.6 | 0 | 0 | 0 | 0 | 0
Cn1ccs/c1=N\S(=O)(=O)c1ccc(Br)cc1 | 0 | 0 | 0 | 2.4 | - | -
O=C(NCc1ccco1)c1ccc(Br)s1 | 70 | 0 | 0 | 0 | 0 | 0
Cc1ccccc1-n1nnnc1Sc1nnnn1-c1ccccc1 | 88 | 0 | 0 | 0 | 0 | 0
O=C(CSc1nc2ccccc2c(=O)n1-c1cccc(C(F)(F)F)c1)NC1CC1 | 51 | 0 | 0 | 0 | 0 | 0
CCOC(=O)CN(C(=O)Cn1nnc(-c2ccc(C)cc2)n1)C(CC)C(=O)NC1CCCC1 (stereo not drawn) | 0 | 0 | 0 | 0 | 0 | 0
COC(=O)c1cccc(OCC(O)Cn2ccnc2)c1 (stereo not drawn) | 100 | 88 | 0 | 0 | 0 | 0
COc1ccc(CNCCNC(=O)c2ccco2)c(OC)c1OC | 0 | 0 | 0 | 0 | 0 | 0
O=C(Cc1sc(Nc2ccccc2)nc1-c1ccccc1)NCc1ccccc1 | - | - | - | - | 0 | 0
Cc1noc(C)c1CSc1nc2ccccc2c(=O)n1-c1ccc(Cl)cc1 | 70.9 | 95.9 | 0 | 0 | 0 | 0
Cc1oc2cc(O)ccc2c(=O)c1Oc1ccccc1 | 0 | 0 | 0 | 2 | - | -
SMILES | CYP2C19 inh | CYP2C9 inhib | CYP2C19 activ | CYP2C9 activ | Mac1 fbg enh | Mac1 fbg inh
O=C(NCCOc1cccc(Oc2ccccc2)c1)c1cc(-n2cnnc2)ccc1Cl | 69 | 56 | 0 | 0 | 0 | 0
S=c1[nH]nc(-c2ccco2)n1/N=C/c1ccc(Cl)cc1 | - | - | - | - | 0 | 0
CCOC(=O)C1=C(C)NC(C)=C(C(=O)OCC)C1/C=C/c1ccccc1OC | - | - | - | - | 0 | 0
Cc1cc(F)c(F)c(C(=O)N2CCN(C)CC2)c1Cl | 0 | 0 | 0 | 2.2 | 0 | 0
O=C(c1ccc(N2C(=O)CCC2=O)cc1)N1CCN(c2ccccc2)CC1 | 0 | 0 | 0 | 0 | 0 | 0
CCCCSc1c(C)c2cc3c(cc2[nH]c1=O)OCO3 | 86 | 0 | 0 | 0 | 0 | 0
COc1cccc(C(=O)Nc2nnc(-c3cccs3)s2)c1 | 0 | 70 | 0 | 0 | 0 | 0
CN1CC(c2ccc(Cl)c(Cl)c2)[C@@]2(COc3ccccc3C2=O)[C@@]12C(=O)Nc1ccccc12 (stereo partly drawn) | 0 | 77.3 | 0 | 0 | 0 | 0

Screening data from PubChem.
